High-throughput results (PubChem BioAssay)
Rows were chosen to be rich in hits. Some 2.5% of all compounds tested hit in one or more screens of this group.
aDG glyco act: alpha-DG glycosylation activation; Pro5-aDG cells, alpha-DG glycosylation AlphaScreen (IIH6); 0% Pro5, 100% B10-LARGE cell signal; activation, % at 10 µM; 360,000 compounds, 0.22% hits;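 active means activation of at least 8% versus controls, or a plate z-score of at least 8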;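 further: Pro5 are CHO cells carrying HIG-tagged alpha-DG that lacks glycosylation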
DYRK1A inh: inhibitors of rat Dyrk1A kinase; 310,000 compounds, 0.43% hits; ADP-Glo luminescence, NFATc1 peptide; inhibition, % at 12.5 µM; Q63470; AID 504441; in the data active means inhibition above about 50%
HSF1 inh: HSF1 inhibition; 300,000 compounds, 0.77% hits; NIH3T3-HGL HSE-luciferase, MG132-induced, luminescence 8 h; active compounds read low; activity change, negative = inhibition, % at 7.5 µM (by protocol);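 active means more than half of replicate wells show activity change below -50%, luminescence cut by over half; inconclusive means some wells, but at most half, below -50%; inactive means no replicate well below -50%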;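 further: luciferase reports HSF-1 transcriptional activity via heat shock element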
GC-B act: GC-B (human) receptor activation; P20594; HEK293-GC-B cells, CNP EC30, cGMP TR-FRET; 0% at EC30 CNP, 100% saturating CNP; activation, % at 10 µM; 370,000 compounds, 0.11% hits; AID 1920062;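 active means activation at 10 µM reaching about 35% in either raw or pattern-adjusted values, limit read from the data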
Target sequence (P20594 whole entry, looked up): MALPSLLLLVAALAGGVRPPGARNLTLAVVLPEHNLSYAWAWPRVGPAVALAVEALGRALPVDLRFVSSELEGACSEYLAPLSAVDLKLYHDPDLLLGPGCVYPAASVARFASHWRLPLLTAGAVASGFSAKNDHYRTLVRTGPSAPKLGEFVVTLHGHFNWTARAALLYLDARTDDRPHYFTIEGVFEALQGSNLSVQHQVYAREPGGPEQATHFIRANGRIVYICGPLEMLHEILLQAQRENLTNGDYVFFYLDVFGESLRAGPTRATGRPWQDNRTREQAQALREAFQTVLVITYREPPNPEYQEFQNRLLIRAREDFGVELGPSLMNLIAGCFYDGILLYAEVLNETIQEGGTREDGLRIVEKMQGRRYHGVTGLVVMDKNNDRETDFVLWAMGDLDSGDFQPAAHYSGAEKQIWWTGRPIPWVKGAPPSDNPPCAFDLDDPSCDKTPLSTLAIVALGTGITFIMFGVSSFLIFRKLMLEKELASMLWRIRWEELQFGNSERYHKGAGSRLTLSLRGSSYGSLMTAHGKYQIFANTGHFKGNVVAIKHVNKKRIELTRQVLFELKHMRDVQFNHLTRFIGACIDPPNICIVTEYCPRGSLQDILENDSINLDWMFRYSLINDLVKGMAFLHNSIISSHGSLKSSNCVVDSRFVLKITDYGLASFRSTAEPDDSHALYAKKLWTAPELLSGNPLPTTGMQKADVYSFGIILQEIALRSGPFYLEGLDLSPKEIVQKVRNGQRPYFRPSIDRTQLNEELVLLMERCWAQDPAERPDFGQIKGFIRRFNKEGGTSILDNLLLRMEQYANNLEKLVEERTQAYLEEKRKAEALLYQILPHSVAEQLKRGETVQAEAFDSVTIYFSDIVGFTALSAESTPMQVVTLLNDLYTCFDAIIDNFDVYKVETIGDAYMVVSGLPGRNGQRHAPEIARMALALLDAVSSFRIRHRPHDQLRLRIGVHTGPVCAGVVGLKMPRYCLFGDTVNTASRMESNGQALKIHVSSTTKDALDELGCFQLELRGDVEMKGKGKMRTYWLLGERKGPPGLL
GC-A act: GC-A (human) enzyme activation; P16066; HEK293 GC-A cells, cGMP TR-FRET, EC30 ANP; 0% at EC30 ANP, 100% saturating ANP; activation, % at 10 µM; 370,000 compounds, 0.14% hits; AID 1671463; in the data active means activation above about 40%
HSF1 activator: increases HSF-1 driven luciferase reporter signal. NIH3T3-HGL HSF-1 luciferase reporter, MG132, 8 h; 100% = twice DMSO control signal. activation, % at 9 µM. 300,000 compounds, 1.7% hits. AID 504408;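 active means mean replicate activation of at least 50% with a set share of replicates each reaching 50%; inconclusive means only one of those two conditions met; inactive means mean below 50% and too few replicates reaching it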
ADP-Glo artifact: counter-screen for Dyrk1A inhibitors: ADP-Glo luciferase artifacts | shares compounds with DYRK1A inh | ADP-Glo luciferase artifact assay, no Dyrk1A, luminescence | AC50, µM (highest dose often 12 µM) | 1,300 tested, under 10 active | AID 588348;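 active means fitted half-maximal dose AC50 no more than ten times the top valid tested dose, with luminescence dropping as dose rises; inconclusive means poor fit, or flat fit with 30 to 70% inhibition; inactive means the rest, signal increases included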
Each line names hits and unclear results; the compound was inactive in the other large screens (follow-up assays come after a bar, where shown).

O=C1C2C(c3ccccc3)CC=CC2[C@H](c2ccoc2)N1Cc1ccccc1 (stereo partly specified)	DYRK1A inh 60 | ADP-Glo artifact inactive
O=C(O)c1cc(N=Cc2c(O)c3ccccc3oc2=O)ccc1O	DYRK1A inh 82 | ADP-Glo artifact inactive
Cc1ccc(OCCSc2ncccn2)c(C)c1	HSF1 activator 61.8 (no result: DYRK1A inh)
CCS(=O)(=O)N1Cc2ccccc2CC1C(=O)Nc1ccc(F)c(F)c1 (stereo unspecified)	HSF1 activator 60
COc1ccc2c(Cl)c(C(N)=O)sc2c1	DYRK1A inh 84 | ADP-Glo artifact inactive
COc1ccc2c(C#N)c3ccccn3c2c1	DYRK1A inh 72 | ADP-Glo artifact inactive
COCC1CCN(Cc2nc(Cc3ccccc3Cl)no2)CC1	none
O=C(CSc1nc(C(F)(F)F)cc(=O)[nH]1)NCC1CCCO1 (stereo unspecified)	none
Cc1nc2ccccc2nc1N1CCC(C)CC1	none
O=C(CSc1nnnn1-c1ccc(O)cc1)Nc1ccc(N2CCOCC2)c(Cl)c1	DYRK1A inh 51 | ADP-Glo artifact inactive
O=c1c2c(O)cc(O)cc2oc2c(O)ccc(O[C@H]3O[C@@H](CO)[C@H](O)[C@@H](O)[C@@H]3O)c12	DYRK1A inh 73 (no result: HSF1 inh, HSF1 activator) | ADP-Glo artifact inactive
N=C1S/C(=C\c2ccc(O)cc2)C(=O)N1c1ccc(F)cc1	DYRK1A inh 78 (no result: GC-B act, GC-A act) | ADP-Glo artifact inactive
COC(=O)CSC1=C(C#N)C(c2cccc(OC)c2)CC(=O)N1 (stereo unspecified)	none
COc1cc(/C=C2\Oc3cc(O)ccc3C2=O)ccc1O	DYRK1A inh 93 | ADP-Glo artifact inactive
CCOC(=O)c1c(-c2ccccc2)csc1NC(=O)C(C)NCc1ccco1 (stereo unspecified)	none
CN1OC[C@@H]2CN(Cc3ccc(Cl)cc3)[C@H](c3ccc(N4CCCCC4)cc3)C[C@@H]21	none (no result: DYRK1A inh, HSF1 inh, HSF1 activator)
O=C(Nc1cccc(-c2nc3cccnc3s2)c1)c1cccnc1Cl	DYRK1A inh 61.8 | ADP-Glo artifact inactive
CN1CCN(c2ccc([N+](=O)[O-])cc2C(=O)N2CCOCC2)CC1	none
Nc1nc(Nc2cccc(F)c2)nc2ccccc12	DYRK1A inh 74.4, HSF1 activator 55.5 | ADP-Glo artifact inactive
O=c1c(O)c(-c2ccc(O)c(O)c2)oc2cc(O)ccc12	DYRK1A inh 88 (no result: HSF1 inh, HSF1 activator) | ADP-Glo artifact inactive
C/C(=N\NC(=O)CN1CCN(c2ccc(F)cc2)CC1)c1ccco1	none
N#C/C(=C/c1ccc(O)c([N+](=O)[O-])c1)C(=O)Nc1ccccc1	DYRK1A inh 81 | ADP-Glo artifact inactive
COC(=O)/C=C1/N/C(=N\c2nc(C)cc(C)n2)N(c2cccc(C)c2)C1=O	none
CCC1NC(C(=O)O)Cc2c1[nH]c1ccccc21 (stereo unspecified)	DYRK1A inh 50 | ADP-Glo artifact inactive
NC1=NC(=O)/C(=C\c2ccc(O)c([N+](=O)[O-])c2)S1	DYRK1A inh 79 | ADP-Glo artifact inactive
Cc1ccc2nc(C(F)(F)F)c(C#N)c(N)c2c1	none
COc1ccc2cc(-c3cccnc3)ncc2c1	DYRK1A inh 68 (no result: HSF1 inh, HSF1 activator) | ADP-Glo artifact inactive
Cc1cc(C)c2nc(NC(=O)c3ccc([N+](=O)[O-])o3)sc2c1	none
NC1=NC(=O)/C(=C\c2ccc(-c3ccc(Cl)cc3)o2)S1	DYRK1A inh 58, GC-B act 38 | ADP-Glo artifact inactive
CCN(CC)S(=O)(=O)c1ccc(N=Nc2cc(C)cc(Br)c2O)cc1	none
NC(=O)c1cc2ccccc2oc1=NCc1ccccc1	DYRK1A inh 68 | ADP-Glo artifact inactive
Oc1ccc(-c2nccc(-c3cccs3)n2)cc1	DYRK1A inh 61.2 | ADP-Glo artifact inactive
CCOC(=O)/C(C#N)=C/Nc1ccccc1OC	none
CCC1COCCS(=O)(=O)N1Cc1ccccc1F (stereo unspecified)	none
Cc1cc(C)cc(N=Cc2c(O)c3ccccc3oc2=O)c1	none (no result: DYRK1A inh)
O=C(NCc1ccncc1)c1ccc(Cl)c(S(=O)(=O)N2CCOCC2)c1	HSF1 inh -76
COc1cc2cccc(OC)c(=O)c2c(O)c1OC	none
O=C1SC(c2ccccc2)=C/C1=C\N1CCCCC1	DYRK1A inh 68 | ADP-Glo artifact inactive
CCOc1ccccc1NC(=O)CN(C)S(=O)(=O)c1ccc2[nH]c(=O)oc2c1	none
Cc1nc2c(c3c1[nH]c1ccccc13)C(=O)CC(C)(C)C2	DYRK1A inh 85 | ADP-Glo artifact inactive
CCn1c(SCC(=O)OC)nc2sc3c(c2c1=O)CC(C)(C)OC3	none
CCOC(=O)c1c(C)n(-c2ccc(C)cc2)c2ccc(OCC(O)CNCCCO)cc12 (stereo unspecified)	none (no result: HSF1 inh, HSF1 activator)
O=C(OCC(=O)c1cccs1)c1ccccc1	none
COCCNC(=O)C1CCCN(C(=O)Cc2cccc3ccccc23)CC1 (stereo unspecified)	none (no result: DYRK1A inh, HSF1 inh, HSF1 activator)
CC(C)Cn1c(N)c(C(=O)COC(=O)c2ccc([N+](=O)[O-])o2)c(=O)n(C)c1=O	HSF1 activator 67
O=C(OCc1ccc(Cl)c(Cl)c1)c1ccccn1	none
CC(=O)NC(=S)Nc1cccc(S(=O)(=O)NC2=NCCC2)c1	HSF1 inh -76
O=S(=O)(c1ccc(F)c(F)c1)N1CCCc2ccccc21	none
N#C/C(=C\c1ccc(O)c(O)c1)C(=O)NCCc1ccccc1	DYRK1A inh 70 (no result: HSF1 inh, HSF1 activator) | ADP-Glo artifact inactive
C/C(N)=C(/C#N)C(=O)CSc1nc2ccccc2c(=O)n1Cc1ccc(F)cc1	none
O=C(CSc1nc2ccc(Nc3nc(N4CCOCC4)nc(N4CCOCC4)n3)cc2s1)Nc1ccccc1Cl	none
Cc1noc(C)c1CSc1cc(C)c2ccccc2n1	none
CCC(Sc1ccc2nnc(-c3cccnc3)n2n1)C(=O)O (stereo unspecified)	none
CCN(C(=O)Cn1c(=O)oc2ccccc21)c1cccc(C(F)(F)F)c1	none
CCOCCCNC(=O)/C(C#N)=C/c1cc(Br)c(O)c(Br)c1	DYRK1A inh 55 (no result: GC-B act, GC-A act) | ADP-Glo artifact inactive
COc1ccccc1CNC(=O)CN1C(=O)NC2(CCCc3ccccc32)C1=O (stereo unspecified)	none (no result: DYRK1A inh, HSF1 inh, HSF1 activator)
C[C@@H]1O[C@@H](O[C@H]2[C@H](O)[C@@H](O)[C@H](Oc3c(-c4ccc(O)c(O)c4)oc4cc(O)cc(O)c4c3=O)O[C@@H]2CO)[C@H](O)[C@H](O)[C@H]1O	DYRK1A inh 52 (no result: HSF1 inh, HSF1 activator) | ADP-Glo artifact inactive
CC(=C/c1ccccc1)/C=N/NC(=O)c1ccc2nc[nH]c2c1	none
O=C(CCC1CCCCC1=O)c1ccccc1 (stereo unspecified)	none
